From PubChem BioAssay AID652154 (Broad Institute, 2013)
About 4,200 (1.2%) of roughly 360,000 compounds were called active.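 Rule for the calls: active = mean replicate inhibition at least 60% with every replicate also reaching 60%; inconclusive = only one of the two criteria is met; inactive = mean below 60% and not all replicates reaching 60%.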 The sample as a whole holds a higher share of actives than the screen did.

Test: PAX8 transcriptional activity inhibition in RMG-I – RMG-I cells, luciferase, single concentration, primary screen (AID 652154);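 note: luciferase light reporting Pax8 driven TPO promoter activity; plate controls were median of neutral control wells for no effect and mitoxantrone controls for full effect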
Conditions: RMG-I TPO-luciferase reporter, SteadyGlo, 24 h; at 12.6 µM; hits give high values
In the case of `CC(C)NC(=O)Nc1ccc2c(c1)C(=O)N([C@@H](C)CO)C[C@@H](C)[C@H](CN(C)Cc1ccc(C(=O)O)cc1)O2`, the inhibition is reported as -28.1% (inactive). With `CCS(=O)(=O)N1[C@H](C#N)[C@H](c2ccc(-c3cccc(F)c3)cc2)[C@@H]1CO` the inhibition was -12.2% (inactive). With `CCCNC(=O)C[C@H]1CC[C@H]2[C@@H](COc3ccc(NC(=O)Nc4c(C)noc4C)cc3C(=O)N2C)O1` the inhibition was -6.6% (inactive). With `CC(=O)N1[C@H](CNC(=O)CN(C)C)[C@H](c2ccc(C3=CCCC3)cc2)[C@@H]1CO` the inhibition was 10.8% (inactive). In the case of `Cc1cccc(N(Cc2ccccc2)C(=O)c2ccccc2F)c1`, the inhibition is reported as 3.65% (inactive). With `C=CC[C@@H](CC(=O)N[C@H](CO)Cc1ccccc1)C(=O)N[C@@H](COC(=O)[C@@H](CC=C)Cc1ccc(F)cc1)Cc1c[nH]c2ccccc12` the inhibition was 25.6% (inactive). With `O=C(NCc1nnnn1-c1ccc(Cl)cc1)c1ccc2c(c1)OCO2` the inhibition was 2.39% (inactive). With `CO[C@H]1CN(C)C(=O)c2ccc(NC(=O)c3ccno3)cc2OC[C@@H](C)N(S(C)(=O)=O)C[C@H]1C` the inhibition was -22.4% (inactive). With `O=C(CCl)Nc1ccc(Sc2ccc(NC(=O)CCl)cc2)cc1` the inhibition was 87.7% (active). In the case of `Cc1ccc(S(=O)(=O)Nc2ccc3c(c2)C(=O)N([C@H](C)CO)C[C@@H](C)[C@@H](CN(C)C(=O)CCC(F)(F)F)OCCCC[C@@H](C)O3)cc1`, the inhibition is reported as -2.28% (inactive). In the case of `CCCCC(=O)NC(c1ccc(OC)c(OC)c1)c1ccc2cccnc2c1O` (stereo unspecified), the inhibition is reported as 78.7% (active). For `CCC(=O)Nc1ccc2c(c1)OC[C@@H](C)N(Cc1ccccc1OC)C[C@H](C)[C@H](OC)CN(C)C2=O`, the inhibition was -6.79% (inactive). In the case of `C[C@H]1CCCCO[C@H](CN(C)Cc2ccccc2)[C@@H](C)CN([C@@H](C)CO)C(=O)c2cc(NC(=O)NC3CCCCC3)ccc2O1`, the inhibition is reported as 5.95% (inactive). For `COc1cc(SC)ccc1C(=O)Nc1nc(C)cs1`, the inhibition was 72.7% (active). In the case of `CO[C@H]1CN(C)C(=O)c2ccc(NC(=O)C3CCC3)cc2OC[C@@H](C)NC[C@H]1C`, the inhibition is reported as 9.77% (inactive). With `COc1cccc2c1C(=O)c1c(O)c3c(c(O)c1C2=O)CC(O)(C(C)=NNC(=O)c1ccc(Cl)c(Cl)c1)CC3OC1CC(N)C(O)C(C)O1` (stereo unspecified) the inhibition was 107% (active). In the case of `O=C(NCc1ccccc1Cl)[C@H]1[C@H](CO)[C@H]2Cn3c(cccc3=O)[C@H]2N1C(=O)C1CCC1`, the inhibition is reported as -12.8% (inactive). In the case of `O=C(c1ccncc1)N1CC(=O)N2[C@H](CO)[C@@H](c3ccc(-c4cccnc4)cc3)[C@H]2C1`, the inhibition is reported as 7.54% (inactive). With `COc1ccccc1-c1cn(CC[C@H]2CC[C@@H](NC(=O)Cc3ccccn3)[C@@H](CO)O2)nn1` the inhibition was -1.82% (inactive). For `O=C(C[C@H]1C[C@@H]2c3cc(NC(=O)c4cccnc4)ccc3O[C@@H]2[C@H](CO)O1)NCc1ccccn1`, the inhibition was -7.94% (inactive). In the case of `C[C@@H]1CN([C@H](C)CO)C(=O)Cc2cc(NC(=O)CCN3CCOCC3)ccc2O[C@@H]1CN(C)S(C)(=O)=O`, the inhibition is reported as -16.5% (inactive). In the case of `COc1cccc(/C=N/Nc2ncc(C(F)(F)F)cc2Cl)c1O`, the inhibition is reported as 63.6% (active). For `C[C@H](CO)N1C[C@H](C)[C@@H](CN(C)Cc2ccccn2)Oc2ncc(C3=CCCC3)cc2C1=O`, the inhibition was -41% (inactive). With `Cc1onc(C(=O)NN)c1C(=O)N1CCN(C(c2ccccc2)c2ccccc2)CC1` the inhibition was 17.8% (inactive). For `COc1ccc(-c2csc3ncnc(N4CCN(S(=O)(=O)c5ccccc5C#N)CC4)c23)cc1`, the inhibition was 9.25% (inactive). With `COc1ccc2[nH]c3c(C)c4cc[n+](C)cc4c(C)c3c2c1` the inhibition was 70.3% (active). In the case of `O=C(CN1CCOCC1)N1CCCCN2[C@@H](CO)[C@H](c3ccc(/C=C/c4ccccc4)cc3)[C@@H]2C1`, the inhibition is reported as -11.5% (inactive). For `C[C@@H]1CCCCO[C@@H](CN(C)C(=O)Nc2cccc3ccccc23)[C@H](C)CN([C@H](C)CO)C(=O)c2cc(NC(=O)NC3CCCCC3)ccc2O1`, the inhibition was 34.7% (inactive). In the case of `CC(=O)N1CCCCN2[C@H](CO)[C@H](c3ccc(-c4ccccc4)cc3)[C@@H]2C1`, the inhibition is reported as 8.11% (inactive). In the case of `O=C(c1cccnc1)N1CC2(C1)[C@@H](c1ccccc1)[C@H](CO)N2C(=O)C1CCC1`, the inhibition is reported as -5.13% (inactive). With `CCCc1cn(CC[C@H]2CC[C@@H](NS(=O)(=O)c3ccccc3Cl)[C@@H](CO)O2)nn1` the inhibition was -2.22% (inactive). In the case of `CN(Cc1ccc(F)cc1)C(=O)CN1C(=O)c2ccccc2S1(=O)=O`, the inhibition is reported as -2.85% (inactive). In the case of `Cc1ccccc1S(=O)(=O)N[C@@H]1CC[C@@H](CCNS(=O)(=O)c2cccc(F)c2)O[C@H]1CO`, the inhibition is reported as 20.4% (inactive). For `C[C@H](CO)N1C[C@H](C)[C@@H](CN(C)S(=O)(=O)c2cn(C)cn2)Oc2ccc(NS(=O)(=O)c3cn(C)cn3)cc2C1=O`, the inhibition was -10.4% (inactive). In the case of `COc1ccc2c3c(n(C)c2c1)[C@@H](CO)N(Cc1ccncc1)CC31CN(C(=O)C2CCCCC2)C1`, the inhibition is reported as -15.5% (inactive). For `Cc1cc(C(=O)N/N=C\C(Br)=C\c2ccccc2)c(C)o1`, the inhibition was 63% (active). With `COc1cccc(-c2ccc([C@H]3[C@H]4CN(C(=O)NC(C)C)CC(=O)N4[C@H]3CO)cc2)c1` the inhibition was -13.6% (inactive). With `O=C(C1CCC1)N1CCCCN2[C@H](C1)[C@@H](c1ccc(C#CC3CCCC3)cc1)[C@@H]2CO` the inhibition was 36.8% (inactive). With `CC(=O)Nc1c2c(nn1-c1cccc(C)c1)CSC2` the inhibition was 13.4% (inactive). In the case of `COCC(=O)Nc1ccc2c(c1)OC[C@H](C)N(C(=O)COC)C[C@@H](C)[C@H](OC)CN(C)C2=O`, the inhibition is reported as -25.8% (inactive). In the case of `C=C1C(=O)[C@]23C[C@H]1CCC2[C@@]1(C)C(C[C@@H]3O)[C@](C)(C(=O)O)CC[C@@H]1O` (stereo partly specified), the inhibition is reported as 71.9% (active). In the case of `C[C@@H]1CCCCO[C@@H](CN(C)C(=O)Nc2cccc3ccccc23)[C@H](C)CN([C@@H](C)CO)C(=O)c2cc(NS(=O)(=O)c3ccccc3)ccc2O1`, the inhibition is reported as 22.1% (inactive). In the case of `O=C(Nc1ccccc1)Nc1ccc2c(c1)[C@@H]1C[C@@H](CC(=O)N3CCCCC3)O[C@H](CO)[C@@H]1O2`, the inhibition is reported as -0.47% (inactive). For `Cc1cccc(-c2ccc([C@@H]3[C@H]4CN(C(=O)c5ccccc5)CC(=O)N4[C@H]3CO)cc2)c1`, the inhibition was 23.1% (inactive). With `C[C@@H]1CN([C@H](C)CO)C(=O)c2cc(NS(=O)(=O)c3cccs3)ccc2O[C@@H](C)CCCCO[C@H]1CN(C)Cc1ccc(C(F)(F)F)cc1` the inhibition was 96.8% (active). With `C[C@@H]1CCCCO[C@H](CN(C)S(=O)(=O)c2cn(C)cn2)[C@@H](C)CN([C@@H](C)CO)C(=O)c2cc(NC(=O)c3ccncc3)ccc2O1` the inhibition was -1.88% (inactive). With `O=C(C[C@@H]1C[C@@H]2c3cc(NC(=O)C4CCOCC4)ccc3O[C@@H]2[C@@H](CO)O1)NC1CCCCC1` the inhibition was 8.24% (inactive). With `C[C@@H]1CN([C@H](C)CO)C(=O)c2cc(NS(=O)(=O)c3ccccc3)ccc2O[C@H]1CN(C)S(=O)(=O)c1ccc(Cl)cc1` the inhibition was 3.11% (inactive). With `CO[C@H]1O[C@H](CO)[C@@H](OC(=O)Nc2ccc(C(F)(F)F)cc2)[C@H](OC(=O)Nc2ccc3c(c2)OCO3)[C@H]1OC(=O)Nc1ccc2c(c1)OCO2` the inhibition was 72.5% (active). In the case of `C=CC[C@]12C[C@@]3(O[C@H](c4ccc(C(F)(F)F)cc4)N=C3C[C@H](c3ccc(OC)cc3)[C@H]1C)N(C1CCN(Cc3ccccc3)CC1)C2=O`, the inhibition is reported as -2.39% (inactive). In the case of `CC(=O)N1CCOc2ccc(S(=O)(=O)N3CCN(c4cccc(C(F)(F)F)c4)CC3)cc21`, the inhibition is reported as 92.2% (active). For `C[C@H]1CN([C@@H](C)CO)C(=O)Cc2cc(NC(=O)Nc3ccc4c(c3)OCO4)ccc2O[C@H]1CN(C)Cc1ccc(C(=O)Nc2ccccc2N)cc1`, the inhibition was 37.5% (inactive). With `C[C@H](CO)N1C[C@H](C)[C@@H](CN(C)S(=O)(=O)c2ccc(F)cc2)Oc2ccc(NC(=O)CCCCCC(=O)Nc3ccccc3N)cc2CC1=O` the inhibition was 26.9% (inactive). For `COc1ccc(CN(C)C[C@@H]2OCCCC[C@H](C)Oc3ccc(NS(=O)(=O)c4ccc(F)cc4)cc3C(=O)N([C@H](C)CO)C[C@H]2C)cc1`, the inhibition was -1.69% (inactive). For `COCC(=O)Nc1ccc2c(c1)C(=O)N(C)C[C@@H](OC)[C@H](C)CN(C(=O)c1ccccn1)[C@@H](C)CO2`, the inhibition was 2.92% (inactive). For `CN(C)CC#Cc1ccc([C@@H]2[C@H](CO)N3CCCCN(C(=O)Nc4ccc(F)cc4)C[C@@H]23)cc1`, the inhibition was 92.8% (active). In the case of `C[C@@H]1CN([C@@H](C)CO)S(=O)(=O)c2ccc(C#Cc3ccccc3)cc2O[C@@H]1CN(C)C(=O)Nc1ccccc1`, the inhibition is reported as 3.61% (inactive). With `O=C(CCOc1ccccc1)NCc1ccccc1` the inhibition was -18.5% (inactive). With `Cc1ccc(-c2nc3ccc(Br)cn3c2Cc2ccccc2C(F)(F)F)cc1` the inhibition was -163% (inactive). In the case of `CCC(=O)Nc1ccc2c(c1)OC[C@H](C)N(C(=O)Cc1cccnc1)C[C@@H](C)[C@@H](OC)CN(C)C2=O`, the inhibition is reported as 19.9% (inactive). In the case of `CN(C)C(=O)c1cccc(-c2ccc([C@H]3[C@H](CO)N4C(=O)CN(C(=O)C5CCCCC5)C[C@@H]34)cc2)c1`, the inhibition is reported as -1.57% (inactive). In the case of `CC(C)NC(=O)Nc1ccc2c(c1)C(=O)N([C@@H](C)CO)C[C@@H](C)[C@H](CN(C)Cc1ccc(Cl)c(Cl)c1)OCCCC[C@H](C)O2`, the inhibition is reported as 38% (inactive). In the case of `COc1ccc(NC(=O)O[C@H]2[C@H](OC(=O)Nc3ccc4c(c3)OCO4)[C@@H](OC(=O)Nc3ccc4c(c3)OCO4)[C@@H](OC)O[C@@H]2CO)cc1`, the inhibition is reported as 14.1% (inactive). With `C[C@H]1CCCCO[C@@H](CN(C)C(=O)NC2CCCCC2)[C@@H](C)CN([C@@H](C)CO)C(=O)c2cc(NS(=O)(=O)c3ccc(Cl)cc3)ccc2O1` the inhibition was 32.2% (inactive). With `O=C(CC1CC1)N[C@@H]1C[C@@H]2O[C@H](CO)CC[C@@H]2O[C@@H]1CCc1ccc(C#Cc2ccccc2)cc1` the inhibition was -44% (inactive). With `CCN(CC)CCN(C(=O)c1ccc2c(c1)CCCC2)c1nc2c(OC)cccc2s1` the inhibition was 14.3% (inactive).
